The campaign covered roughly 340,000 compounds. About 6,200 (1.8%) were called active. Roughly 10% stayed inconclusive and do not appear here. The call rests on the fitted dose curve; in most records, active means well fitted activation curve with a large enough effect; inconclusive means small, poorly fitted or top-dose-only effect; inactive means no such curve, though single readings can be large or run the other way. What follows is part of a selection rich in actives, with near analogues and random picks from the rest.
assay: A quantitative high throughput screen for small molecules that induce DNA re-replication in SW480 colon adenocarcinoma cells.; further: nearly all actives have a fitted effect of over 55% in size; on re-replication activation: % of control where 0% means no effect; details: Hoechst DNA content imaging, 48 h; series mostly up to 46.1 µM; re-replication activation: at the top concentration
Text: H Molecular Libraries Probe Production Network [MLPCN] NIH Chemical Genomics Center [NCGC] MLPCN Grant: Fast Track K99 CA136555 Assay Provider: Melvin DePamphilis, NICHD, NIH Assay Overview Eukaryotic cells normally restrict genome duplication to once per cell division. When this process is aberrant, DNA re-replication occurs when cells reinitiate DNA replication before the first round of replication is complete. DNA re-replication induces the DNA damage response, arrests cell proliferation, and triggers apoptosis. The cell cycle components cyclin A, Cdt-1, Cdc6 and geminin are critical regulators of this process and their misregulation results in DNA re-replication in normal and cancer cells. To identify compounds that induce re-replication in normal cells, an image-based assay was used to measure DNA content of nuclei, as detected by the fluorescent DNA binding dye, Hoechst. Cell nuclei were imaged by a fluorescence scanning plate imager and compounds that induce DNA re-replication were identified by the increase of nuclei with elevated fluorescence intensity
For screening, 250 cells in 5 uL/well were dispensed into black clear 1536-well plates (Aurora) using a solenoid-based dispenser. Following transfer of 23 nL compound or DMSO vehicle by a pin tool, the plates were incubated 48 hr at 37 C and 5% CO2. After addition of 1 uL/well Hoescht stain, the plates were incubated 40 min at 37 C, 5% CO2 and total intensity of fluorescent objects (nuclei) were enumerated by an Acumen Explorer Ex3 (TTP LabTech) fluorescence scanning plate imager (405 nm excitation, 500-530 nm emission). Keywords: NIH Roadmap, MLPCN, MLI, MLSMR, qHTS, NCGC, DNA replication, cancer
Potency means the concentration at half of the fitted maximal effect.

re-replication activation, inactive:
CC(Nc1ccc([N+](=O)[O-])cc1[N+](=O)[O-])c1ccccc1 (stereo not given) -1.62%
O=C(COC(=O)C1CCCO1)Nc1nc(-c2ccc(F)cc2)cs1 (stereo not given) 4.83%
COc1ccc(C(=O)N[C@H](C(=O)NCc2ccccc2)C(C)C)cc1 -9.23%
C[C@@H]1ON(C)[C@H]2C[C@H]3c4cc(N5CCN(C)CC5)ccc4CCN3C(=O)[C@@H]12 -3.9%
NC(=O)c1ncn([C@@H]2O[C@H](CNCc3cnc(N4CCOCC4)s3)[C@@H](O)[C@H]2O)n1 2.79%
CN(C)S(=O)(=O)c1cccc(NC(=S)NCc2ccc3c(c2)OCO3)c1 3.36%
COc1ccc(C2NC(=O)N(C)C(C)=C2[N+](=O)[O-])cc1 (stereo not given) 3.98%
N#CCc1ccc(OC(=O)c2cccnc2)cc1 -4.49%
Cn1cnnc1SCc1nnc(-c2ccccc2Br)o1 -24.9%
Cc1ccc(CN2CCC(n3nccc3NC(=O)CCCc3ccccc3)CC2)o1 -0.682%
Cc1ccc(COC(=O)CN2C(=O)NC3(CCCC3)C2=O)cc1 -6.36%
O=C1COc2ccc(C(=O)CSc3ccc(Br)cc3)cc2N1 1.01%
NC(=O)C1(Nc2ccccc2Cl)CCCC1 4.75%
Cn1c(=S)sc2ccc3ccccc3c21 -4.54%
NC(=O)C1(N2CCCC2)CCN(Cc2ccccc2)CC1 -4.45%
Cc1[nH]c2ccc(C(=O)N3CCN(C)CC3)cc2c1C -8.89%
CCCN1C2CCCC1CC(NC(=O)NC13CC4CC(CC(C4)C1)C3)C2 (stereo not given) -6.15%
O=C(COC(=O)c1ccc([N+](=O)[O-])o1)NC12CC3CC(CC(C3)C1)C2 4.47%
CC(NC(=O)COC(=O)CCC(=O)c1ccc(Cl)cc1)c1ccccc1 (stereo not given) -6.09%
COc1ccc(NC(=S)NC2CCS(=O)(=O)C2)cc1 (stereo not given) -4.58%
O=C(NCCC1CCCCN1S(=O)(=O)c1ccccc1)C(=O)NCC1CCCO1 (stereo not given) -3.44%
O=C(Nc1cccc2ncccc12)c1ccc(-c2ccc(Cl)cc2Cl)o1 0.657%
c1ccc2sc(NN=C3CCCC3)nc2c1 1.2%
Cc1ccc(S(=O)(=O)N2CCOCC2)cc1NC(=O)COC(=O)c1cnccn1 1.9%
C[C@]12c3[nH]c4ccc(Cl)cc4c3CCN1C(=O)[C@@H](CC(=O)NCCCn1ccnc1)C[C@@H]2C(=O)N1CCOCC1 59.9%
O=C(NCc1cccs1)c1cc(-c2ccccn2)nc2ccc(Br)cc12 5.04%
CN1C(c2ccc(F)cc2)=CS/C1=C(/C#N)c1nnc2n1-c1ccccc1SC2 19.8%
COc1cc2c(-c3ccc4c(c3)OCO4)c(-c3ccsc3)oc(=O)c2cc1OC -0.829% [at 9.22 µM]
Cc1cccc(C)c1NC(=O)CSc1ccc([N+](=O)[O-])cn1 -14.5%
C/C=C/c1ccc(OCC(=O)NNC(=O)CN(C)S(=O)(=O)c2ccc(C)cc2)c(OC)c1 -2.13%
O=C(c1ccc(N2CCOCC2)c([N+](=O)[O-])c1)N1CCN(c2ccccc2F)CC1 -0.686%
CC1CN(Cc2ccco2)C(=S)N(c2ccccc2)C1=O (stereo not given) -2.33%
Cc1c(C(=O)N2CCCc3ccccc32)sc2nc(-c3ccccc3)cn12 -5.48%
Cc1[nH]n(-c2ccc([N+](=O)[O-])cc2)c(=O)c1C=NCCN1CCN(C(=O)c2ccccc2F)CC1 -4.88%
Cc1ccccc1N1CCN(CCCOc2ccc3c(C)cc(=O)oc3c2)CC1 2.23%
O=C(NCC(c1cccs1)N1CCOCC1)c1cc(-c2ccccn2)nc2ccccc12 (stereo not given) 1.98%
Cc1cccc(-n2ncc3c(=O)[nH]c(SCC(=O)Nc4cc(C)on4)nc32)c1 -3%
C=CCn1c(SCc2ccccc2)nc2c1c(=O)[nH]c(=O)n2C 3.01%
O=C(CN1C(=O)C2C3CCC(C3)C2C1=O)Oc1ccc2ccccc2c1 (stereo not given) -7.39%
O=c1oc2ccccc2c(=O)c2ccccc12 -5.45%
Cc1nc(N)nc(Cl)c1CCC1OCCO1 -1.39%
COc1cccc(NC(=O)C2c3cc(OC)c(OC)cc3C(=O)N(C)C2c2cccnc2)c1 (stereo not given) 2.23%
CC(=O)CSc1nc(CCc2ccccc2)c(C#N)c(=O)[nH]1 4.33% [at 1.84 µM]
C=CCn1c(C)cc(C2=NNC(=NCC)SC2)c1C 1.88%
CC(=O)c1ccc2c(c1)c1ccccc1n2CC(C)C -4.69%
COc1ccc2ccccc2c1/C=N/NC(=O)c1cc(C)[nH]n1 -0.539%
CCOC(=O)C(C)n1cnc2c(nnn2-c2cccc(OC)c2)c1=O (stereo not given) -20%
Cc1ccc(-c2ccnc3[nH]n(-c4ccccc4)c(=O)c23)cc1 -3.91%
C=CC[C@@H](Cc1ccc(F)cc1)C(=O)OC[C@H]1CCCN1C(=O)[C@H](CC=C)CC(=O)N(CCO)Cc1ccccc1 0.701%
COC(=O)c1c(NC(=O)C2CC(C)=C(C)CC2C(=O)O)sc2c1CCCCC2 (stereo not given) -9.14%
O=C(NN=CC=Cc1ccccc1)C(O)C(O)C(=O)NN=CC=Cc1ccccc1 (stereo not given) 1.81%
O=C(OCC(=O)N1CCN(c2ccccc2)CC1)c1ccc([N+](=O)[O-])s1 11.2%
Cc1ccc(SCc2c(C(=O)N/N=C/c3cccnc3)nnn2-c2nonc2N)cc1 -16.9%
O=C(Cc1ccc(NC(=O)C2CCCN(C(=O)C3CCCCC3)C2)cc1)Nc1cccc(C(=O)N2CCCCC2)c1 (stereo not given) 5.52% [at 9.22 µM]
O=C(Nc1cccc(S(=O)(=O)N2CCCC2)c1)c1cncc(Br)c1 -1.35%
CC(C)(C)OC(=O)c1c(N)n(CCCN2CCCC2=O)c2nc3ccccc3nc12 -6.4%
O=C(CCCCCCCC(=O)N1CCCCC1)N1CCCCC1 -6.64%
O=C1c2ccccc2[C@@H]2C[C@@H](O)[C@H](Nc3ccccc3Cl)CCN12 7.29%
CC(OC(=O)c1cc2ccccc2[nH]1)C(=O)N(C)c1ccccc1 (stereo not given) 4.01%
CCOC(=O)[C@H]1[C@H]2COc3cc(OC)ccc3[C@@H]2N2C(=O)CN(Cc3ccc(Cl)cc3)C(=O)[C@@]12C -16.4%
OCC(O)C1OCOC(C(O)CO)C1O (stereo not given) 0.851%
O=C(Oc1ccc(Br)cc1)c1cccnc1 -2.56%
Cc1ccc(NC(=O)Cn2cnc3c(OCc4ccccc4)ncnc32)cc1C 8.76%
Oc1cccc(CCc2ccccn2)c1 -2.7%
COc1ccc(C(=O)NCC(=O)N/N=C/c2cccnc2)cc1 -17.5%
Nc1ccc2c(c1)C(=Cc1cccnc1)c1ccccc1-2 2.27%
Cc1ccc(S(=O)(=O)N2CCN(C(=O)c3cc(S(=O)(=O)N4CCOCC4)ccc3F)CC2)cc1 4.45%
C[C@]12CCC(=O)C=C1C=CC1C2CC[C@@]2(C)C1CC[C@@]21CCC(=O)O1 (stereo not given in full) 1.11%
CN(C(=O)COC(=O)Cn1cnc2c1c(=O)n(C)c(=O)n2C)C1(C#N)CCCCC1 5.85%
COc1ccccc1N(CC(=O)Nc1ccc(C)cc1Cl)S(=O)(=O)c1cccs1 0.978%
COc1ccc(CNC(=O)CN2C(=O)c3ccccc3S2(=O)=O)cc1 -3.49%
Cc1ccc(CN(C)CC(=O)Nc2cccc([N+](=O)[O-])c2)o1 3.11%
Cc1ccc(S(=O)(=O)NC[C@H]2O[C@@H](n3cnc4c(N)ncnc43)[C@H](O)[C@@H]2O)s1 -0.834%
CCN(CC)S(=O)(=O)c1cc(C(=O)Nc2cc(S(=O)(=O)N3CCOCC3)ccc2N2CCCC2)ccc1F 2.46%
COc1ccccc1C(=O)NCC(=O)OCC(=O)NNC(=O)c1ccc(Br)cc1 0.282%

Potency, active:
O=C1/C(=C\c2ccc([N+](=O)[O-])cc2)CS(=O)(=O)C/C1=C/c1ccc([N+](=O)[O-])cc1 4.11 µM
COc1ccccc1N1N=C(c2cccs2)CC1c1ccccc1 (stereo not given) 2.59 µM
COc1ccc(C(=O)N/N=C2\CCS(=O)(=O)c3ccc(F)cc32)cc1OC 10.3 µM
CN1C(=O)c2ccc(NC(=O)C3CCCCC3)cc2C1=O 16.4 µM
COc1cc(C2/C(=C(\O)c3ccc4c(c3)CC(C)O4)C(=O)C(=O)N2Cc2ccco2)ccc1O (stereo not given) 0.517 µM
O=C(NC(Nc1nc2ccc([N+](=O)[O-])cc2s1)(C(F)(F)F)C(F)(F)F)c1ccccc1 20.6 µM
CNC(=S)NNC(=O)c1oc2nc(-c3ccccc3)cc(-c3ccco3)c2c1N 14.6 µM
CCn1nc(NC(=O)c2ccco2)c2cc3ccc(C)cc3nc21 9.2 µM
CC1(C)Cc2c(C#N)c(SCc3nc4ccccc4[nH]3)nc(N3CCOCC3)c2CO1 12.6 µM
c1ccc(-c2cc3c(NCC4COc5ccccc5O4)ncnc3s2)cc1 (stereo not given) 18.4 µM
CC(NC(=O)C(=O)NN=C1CCC(C(C)(C)C)CC1)c1ccccc1 (stereo not given) 0.731 µM
CCOC(=O)c1cc2c(=O)n3ccccc3nc2n(CC(C)C)c1=NC(=O)c1c(-c2c(F)cccc2Cl)noc1C 13 µM
CCCC1=Nc2cc(C(=O)NCc3ccco3)ccc2Sc2ccccc21 5.17 µM
CN1c2ccc(C=O)c3c(C=O)ccc(c23)N(C)C1(C)C 3.26 µM
COc1cccc(C(=O)Nc2ccc(N3CCN(C(=O)c4ccco4)CC3)cc2)c1 18.4 µM
FC(F)(F)c1nnc2c3ccccc3c(Cl)nn12 2.59 µM
COc1ccc(OC)c(NC(=O)c2sc3nc(C)cc(C)c3c2N)c1 9.2 µM
Cc1ccc(C(C(=O)NCC2CCCO2)N(C(=O)c2snc(C(N)=O)c2N)c2ccc(C(C)C)cc2)o1 (stereo not given) 18.4 µM
COc1ccccc1N1CCN(CC(=O)NC(=O)NCc2ccco2)CC1 5.8 µM

Potency, inactive:
CC(=O)Nc1ccc(S(=O)(=O)Nc2ccc(N3CCCCC3)cc2)cc1

From PubChem BioAssay AID624297 (National Center for Advancing Translational Sciences (NCATS), 2012)
